# Compound activity: PubChem, several laboratories
# Rows were chosen to be rich in hits. Some 0.54% of all compounds tested hit in one or more screens of this group.
# ERp5 block = inhibitors of ERp5-driven insulin aggregation, primary screen, biochemical, turbidity, absorbance 650 nm, single point; Protein disulfide-isomerase A6 (Homo sapiens), Q15084; 90 min; inhibition, % at 9.99 µM; actives 0.05% (n = 350,000);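 active means mean replicate inhibition above about 25%, with every replicate also reaching it, limit read from the data, passing the limit was not always enough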
# PvdQ acylase = P. aeruginosa PvdQ acylase inhibitors, primary screen, biochemical, fluorescence, plate reader and imaging, single point; PvdQ acylase [Pseudomonas aeruginosa LESB58]; purified PvdQ acylase; inhibition, % at 10 µM; actives 0.063% (n = 340,000); in the data active means inhibition above about 30%, passing the limit was not always enough;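 further: 0% = vehicle neutral wells and 100% = reference inhibitor wells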
# PDI inh = inhibitors of human PDI, primary screen, biochemical, turbidity, single point, plate reader | inhibition, % at 10 µM | PDI insulin aggregation turbidity, A650, 90 min | actives 0.052% (n = 350,000);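 active means mean inhibition across replicates of 30% or more, whatever share of single replicates reach that level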
# Target sequence (P07237 whole entry, looked up): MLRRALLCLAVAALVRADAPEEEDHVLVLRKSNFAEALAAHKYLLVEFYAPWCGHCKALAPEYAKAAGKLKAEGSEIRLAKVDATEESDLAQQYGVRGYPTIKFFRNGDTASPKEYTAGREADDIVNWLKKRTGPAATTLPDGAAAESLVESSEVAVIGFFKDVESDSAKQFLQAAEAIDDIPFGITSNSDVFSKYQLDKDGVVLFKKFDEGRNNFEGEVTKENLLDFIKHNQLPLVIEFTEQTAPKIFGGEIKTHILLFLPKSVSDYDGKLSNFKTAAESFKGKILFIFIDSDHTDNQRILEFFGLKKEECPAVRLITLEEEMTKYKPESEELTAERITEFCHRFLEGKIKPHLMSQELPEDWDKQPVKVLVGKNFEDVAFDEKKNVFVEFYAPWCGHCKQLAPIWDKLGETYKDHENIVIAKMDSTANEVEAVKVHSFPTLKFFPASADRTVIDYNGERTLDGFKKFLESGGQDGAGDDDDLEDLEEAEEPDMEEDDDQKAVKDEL
# Rtt109 HAT inh = inhibitors of C. albicans Rtt109/Vps75 HAT, primary screen, biochemical, ThioGlo CoA-SH fluorescence, plate reader; Histone acetyltransferase RTT109 (Candida albicans (strain SC5314 / ATCC MYA-2876)), …; purified Rtt109/Vps75, 4 h; inhibition, % at 34.9 µM; actives 0.16% (n = 330,000);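 active means inhibition of at least 50% in every replicate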
# Efflux pump mplx = inhibitors of Candida efflux pumps in yeast, primary screen, S. cerevisiae, Nile Red, multiplex; S. cerevisiae Candida pump triplex; inhibition, % at 10 µM; actives 0.44% (n = 330,000);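 active means plate passing quality check with inhibition over a set limit, or well fluorescence over plate mean plus 4 SD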;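 further: Nile Red retained in pooled yeast measured as flow cytometry median fluorescence; 0% = buffer negative control and 100% = Enniatin B positive control; higher means more Nile Red kept so more efflux inhibition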
# * = called active by the depositor; x = no result given; + = active, no number; ! = repeats disagree.
SMILES,ERp5 block,PvdQ acylase,PDI inh,Rtt109 HAT inh,Efflux pump mplx
COC(=O)C[C@H]1CC[C@@H]2[C@@H](COc3ccc(NC(=O)c4cccc(Cl)c4)cc3C(=O)N2C)O1,5,x,x,x,x
Cc1ccc(/C=C/C(=O)OCC(=O)NCCN2C(=O)CSC2=O)cc1,3,10,9,10,0
CCOC(=O)c1ccc(Nc2ncccc2[N+](=O)[O-])cc1,-7,44*,20,19,0
O=C(/C=C\Nc1ccccn1)c1ccc(Cl)cc1,x,13,5,62*,0
Cc1ccc(NC(=O)c2cc(N3C(=O)C=CC3=O)ccc2N2CCOCC2)cc1,14,7,11,+,x
CN1c2ccc(-c3ccc(F)cc3)cc2[C@@H]2[C@@H](CCN2C(=O)c2ccncc2)[C@@H]1CO,-5,x,x,x,x
CC(=O)Nc1ccc(NC(=O)c2ccco2)cc1,x,1,-2,-4,0
CCC(=O)N1CC2(C1)[C@H](c1ccccc1)[C@H](CO)N2CC1CCOCC1,1,x,x,x,x
CCCN(C)C[C@@H]1OCCCC[C@@H](C)Oc2ccc(NC(=O)CCC(F)(F)F)cc2C(=O)N([C@@H](C)CO)C[C@@H]1C,-8,x,x,x,x
CC(/C=C1\SC(=S)N(C(C(=O)O)c2ccccc2)C1=O)=C\c1ccccc1 (stereo not given),2,-4,-1,66*,1
N#Cc1ccc(C(=O)N(Cc2ccco2)c2c(N)n(Cc3ccccc3)c(=O)[nH]c2=O)cc1,-7,-9,33*,3,0
CO[C@H]1CN(C)C(=O)c2ccc(NC(=O)C3CCCC3)cc2OC[C@H](C)N(S(C)(=O)=O)C[C@H]1C,0,x,x,x,x
COC(=O)c1ccc(N2C(=O)CC(SCC(=O)Nc3ccc(OC)cc3)C2=O)cc1 (stereo not given),1,-10,1,94*,0
CC(C)c1cn(CC[C@H]2CC[C@@H](NC(=O)C3CC3)[C@@H](CO)O2)nn1,-3,x,x,x,x
COc1ccc(CCNC(=O)c2ccc(-c3cccc([N+](=O)[O-])c3)o2)cc1OC,0,-4,-6,-1,0
COc1ccccc1N1C(=O)C(Cl)=C(Nc2ccccc2O)C1=O,x,-11,11,75*,x
O=C1N[C@H](Cc2ccccc2)COCn2nncc2CC[C@H]1Cc1ccccc1,-2,x,x,x,x
Cc1ccc(-c2nnc(Nc3ccc(CC(N)=O)cc3)c3ccccc23)cc1S(N)(=O)=O,-2,-3,-3,-1,1.7*
COc1ccc(S(=O)(=O)N2CCN(c3ccccn3)CC2)cc1OC,x,5,-3,53*,0
COc1ccc(CCC(=O)OCc2csc(CC(=O)Nc3ccc(C)cc3)n2)cc1OC,5,-5,-16,-3,0.9*
O=C(Nc1ccc(O)c(-c2nc3ccccc3s2)c1)c1cc(=O)c2ccccc2o1,x,3,-8,56*,0
COc1ccc(-n2cnc3scc(-c4ccc(OC)c(OC)c4)c3c2=O)cc1,2,7,-4,62*,0
O=C(CSc1cn[nH]n1)Nc1cccc(C(=O)O)c1,25,-1,1,81*,0
COc1cc(NC(=S)NCc2cccnc2)c(OC)cc1Cl,-8,3,2,56*,0
O=C1/C(=C\c2ccc(O)cc2)SC(=S)N1Cc1ccccc1,4,11,-5,-5,0
SMILES,ERp5 block,PvdQ acylase,PDI inh,Rtt109 HAT inh,Efflux pump mplx
OC(c1cccc(Cl)c1)c1nccc2ccccc12 (stereo not given),-2,35*,-72,-2,0
Cc1cc(CNC(=O)C2CCC(=O)N(Cc3cccc(C(F)(F)F)c3)C2)no1 (stereo not given),1,-7,-14,2,0
O=C(C[C@@H]1C[C@H]2c3cc(NS(=O)(=O)c4ccccc4)ccc3O[C@H]2[C@H](CO)O1)NC1CCCCC1,35*,x,x,x,x
O=C1/C(=C\c2cc(Br)cc(Br)c2O)SC(=S)N1Cc1ccccc1,x,-7,3,7,1.5*
C=CCNc1nnc(SC2CC(=O)N(c3ccc(OC)cc3)C2=O)s1 (stereo not given),x,-4,4,126*,0
Cc1cc(C)c(S(=O)(=O)Nc2ccc(O)cc2)cc1C,x,-5,12,5,0
CN(C)C(=O)CSc1nnc([C@H](Cc2c[nH]c3ccccc23)NC(=O)OC(C)(C)C)o1,x,8,45*,-1,0
NC(=O)c1c(NC(=O)c2ccccc2)sc2c1CCC2,1,-6,3,-14,0
CCOC(=O)C1CCN(S(=O)(=O)c2ccc3c(c2)CC(C)N3C(=O)C2CCC2)CC1 (stereo not given),3,8,-2,54*,0
CC(=O)Nc1ccc(Oc2ccc([N+](=O)[O-])cc2Cl)cc1,0,0,-9,-7,0
CCOC(=O)c1c(C)oc2c(CC(=O)c3ccccc3)c(Cl)c(O)c(O)c12,x,4,12,58*,0
Cc1ccccc1OCC(=O)NCC(=O)OCC(=O)c1ccc([N+](=O)[O-])cc1,2,-13,0,130*,0
Cc1cc(C(=O)Nc2cccc3c2O[C@@H](CN(C)Cc2ccc(-c4ccccc4)cc2)[C@H](C)CN([C@H](C)CO)C3=O)n(C)n1,-6,x,x,x,x
COc1ccc(C(=O)C(CCC(CNC(C)(C)C)C(=O)c2ccc(OC)cc2)CNC(C)(C)C)cc1 (stereo not given),x,7,4,62*,0
Cc1ccc(S(=O)(=O)N[C@@H]2CC[C@@H](CCNC(=O)c3ccccc3F)O[C@@H]2CO)cc1,-3,x,x,x,x
Cc1cc(C)nc(N(C#N)Cc2ccc(Cl)cc2)n1,-3,36*,-2,-4,0
Cc1c(NC(=O)Cn2cc([N+](=O)[O-])cn2)c(=O)n(-c2ccccc2)n1C,9,-16,3,-2,0
O=C1/C(=C/c2cccc([N+](=O)[O-])c2)Oc2cc(O)ccc21,-2,41*,-11,-17,0
C[C@@H]1CN([C@H](C)CO)C(=O)c2cc(NC(=O)CCCN(C)C)ccc2O[C@@H](C)CCCCO[C@H]1CN(C)S(=O)(=O)c1ccccc1,1,x,x,x,x
Cc1ccc(C(=O)OCC(=O)NC(C)C)cc1S(=O)(=O)N1CCOCC1,0,6,8,12,0
Cc1ccc(NC2=C(Cl)C(=O)OC2NC(=O)c2ccccc2)cc1 (stereo not given),x,-4,5,-2,0
COc1cccc(C#Cc2ccc([C@H]3[C@@H](CO)N4C(=O)CN(S(=O)(=O)c5ccccc5C)C[C@@H]34)cc2)c1,5,x,x,x,x
COc1ccc(NC(=O)CSc2nnc(-c3ccccc3)n2N)cc1,x,9,-4,59*,0
CCCCN1C(=O)C(=O)NC[C@H]1Cc1cccc2ccccc12,-2,x,x,x,x
COc1ccc(-c2sc3cc(OC)ccc3c2-c2ccc(OCCN3CCCCC3)cc2)cc1,4,x,x,x,x
